# An excerpt weighted towards active compounds, which were near 2.2% of everything screened.
# aSyn yeast inh = qHTS of alpha-syn Inhibitors; Yeast expressing alpha-synuclein, growth rescue, BacTiter-Glo, 24 h; Potency, µM (doses to about 46.1 µM), inactives show top-dose growth rescue (activation), actives largely listed as activators; 0.14% of 370,000 active; AID 652106, 2013; further: % of control where 0% means no effect; nearly all actives have a fitted effect of over 65% in size
#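 Galactose-induced alpha-syn yeast (OD600=0.02, raffinose-pregrown) + pinned cpd, 24 hr, 30 deg C; growth by BacTiter-Glo luminescence. Growth restoration scores as activation.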
# Abeta yeast res = qHTS for compounds that reverse cellular toxicity of Amyloid beta (A-beta) peptide in yeast: Primary Screen | AID 1347071, 2019 | yeast expressing A-beta42, growth rescue, OD600, 48 h; response scale: 0% DMSO, 100% iron-clioquinol control | Potency, µM (doses to about 46.1 µM), usual class: activators | 0.063% of 410,000 active; further: nearly all actives have a fitted effect of over 55% in size
#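 Growth rescue measured by 600 nm absorbance after 48 h yeast culture at 30 C with compound. Values normalized between DMSO and an equimolar ferric chloride plus clioquinol control.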
# FUS suppressor = qHTS for Suppressors of FUS Proteinopathy: Primary screen using FUS-linked yeast assay; 0.24% of 390,000 active; Potency, µM (top dose mostly 76.6 µM), hits mostly activators; AID 1347120, 2019; S. cerevisiae FUS-expressing, growth rescue, OD600, 24 h;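 further: plate controls were DMSO vehicle for no effect and reference control for full effect; nearly all actives have a fitted effect of over 55% in size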
#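 Yeast expressing FUS under galactose induction, OD 0.005 in 2% galactose medium; compounds in a dilution series, 24 h at 30C. Growth rescue by absorbance at 600 nm; CP55940 positive control, DMSO negative.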
# Mito fusion yeast = qHTS Assay for Small Molecule Inhibitors of Mitochondrial Division or Activators of Mitochondrial Fusion; S. cerevisiae fusion-defective mutant growth rescue, CellTiterGlo 48 h; Potency, µM (series often up to 46.1 µM), for the others: at the highest dose growth rescue (activation), usual class: activators; 0.23% of 320,000 active; further: % of control where 0% means no effect; nearly all actives have a fitted effect of over 45% in size
#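 Read-out: ATP-based luminescence (CellTiterGlo, 10 min ambient) reporting growth of fusion-defective ts yeast after 48 hours at 37C on glycerol/ethanol YPEG medium in the presence of compound.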
# TDP-43 yeast inh = qHTS of TDP-43 Inhibitors | 1.8% of 410,000 active | Potency, µM (series often up to 46.1 µM), for inactives: top-dose growth rescue (activation), most hits filed as activators | TDP-43 expressing yeast growth rescue, BacTiter-Glo, 24 h; further: % of control where 0% means no effect; nearly all actives have a fitted effect of over 50% in size
#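 In this qHTS, compounds that restore growth of yeast expressing TDP-43 appear as activators. Cells (OD600=0.02, galactose medium, raffinose-pregrown) are incubated with compound 24 hr at 30 deg C and growth is quantified by BacTiter-Glo.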
# The depositor's hits bear a star; i = inactive; ? = inconclusive; . = no result given; [ ] = another dose, or the depositor's remark. The call rests on the fitted dose curve; in most records, active means well fitted curve in the direction sought with a large enough effect; inconclusive means small, poorly fitted or top-dose-only effect, or another doubt; inactive means no such curve, though single readings can be large; an effect the other way counts as inactive or inconclusive. Potency means the concentration at half of the fitted maximal effect.
SMILES,aSyn yeast inh,Abeta yeast res,FUS suppressor,Mito fusion yeast,TDP-43 yeast inh
COC(=O)c1ccc(NC(=O)C2(S(=O)(=O)c3ccc(C)cc3)CC2)cc1,.,i,i,.,?
CCN(CC)c1ccc2c(c1)oc(=O)c1c(Cl)cc(=O)oc12,12.6µM*,i,.,3.1%,20.6%
O=c1c2ccccc2nnn1Cc1ccccc1,8.9%,i,i,6.9%,17.8µM*
O=C(COc1ccccc1[N+](=O)[O-])Nc1cc(-c2nc3cc(Cl)ccc3o2)ccc1Cl,0.3%,i,i,.,8.4%
C=C1C2(C(=O)Nc3nccs3)CCC(C2)C1(C)C (configuration not stated),0.4%,?,i,-6.0%,12.6µM*
COc1ccc(NC(=O)c2cc(-c3cc(F)ccc3OCC3CCCO3)n[nH]2)c(C)c1 (configuration not stated),-11.1%,i,?,.,12.6µM*
O=C(N/N=C/c1cc([N+](=O)[O-])ccc1O)C1C2CCCCC21 (configuration not stated),.,.,.,1.9%,.
O=C(CSC1CC(=O)N(CCc2ccccc2)C1=O)Nc1cccc(Cl)c1 (configuration not stated),13.2%,i,i,14.7%,17.8µM*
CCN(CCNC(=O)[C@H]1C=C(OC)C(=O)C[C@H](c2ccccc2)[C@H]1C)C(C)=O,.,.,i,.,.
O=C(CSc1nc2c([nH]c3ccccc32)c(=O)n1-c1ccc(F)cc1)NC1CCCCC1,.,i,i,.,8.5%
C=CCN=c1scc(-c2ccc(F)cc2)n1/N=C/c1ccccn1,-5.7%,?,i,19.1%,?
CCOC(=O)c1cccc(NC(=O)c2ccc3nc(Cc4ccccc4)oc3c2)c1,.,i,i,.,31.7%
COc1ccccc1C1C=C(c2ccc(Cl)cc2)Nc2nc(-c3ccc(Cl)cc3)nn21 (configuration not stated),.,i,i,.,?
COc1cc(N(C)C)ccc1/C=C/c1ccnc2ccccc12,-24.1%,.,.,.,.
CNS(=O)(=O)c1cn(CC(=O)Nc2ccc(C)cc2C)cc1S(=O)(=O)NC,.,i,i,.,-3.5%
CN(C(=O)c1cc2nc(-c3ccco3)cc(C(F)(F)F)n2n1)c1ccc(OC(F)(F)Cl)cc1,-1.0%,i,i,.,15.7%
COc1ccc(NC(=O)C(NC(=O)/C=C\c2ccc3c(c2)OCO3)c2ccccc2)cc1 (configuration not stated),.,i,i,.,14.0%
COc1ccc(OCCCC(=O)ON=C(N)c2ccccc2Cl)cc1,3.5%[1.84 µM],i,i,2.0%,10µM*
COc1ccc(-c2csc(C(O)c3ccc(F)cc3)n2)cc1OC (configuration not stated),12.9%,i,i,.,22.4µM*
NC1=NS(=O)(=O)Nc2ccccc21,.,.,i,.,.
CCN(CC)C(=O)OCc1c(-c2cccc(OC)c2)ncc2ccccc12,-13.7%,i,i,?,11.2µM*
O=C1OCC(c2ccccc2)=C1c1ccccc1,-1.6%,i,i,6.2%,17.8µM*
CCOC(=O)c1sc(NC(=O)CSc2n[nH]c(-c3ccncc3)n2)c(C#N)c1C,-2.5%,i,i,2.7%,-1.9%
Cn1c(-n2cccc2)c(-c2c(-c3ccc(F)cc3)[nH]c3c2c(=O)n(C)c(=O)n3C)c(=O)n(C)c1=O,.,i,i,.,-20.9%
Cc1onc(C(=O)Nc2ccccc2C(F)(F)F)c1[N+](=O)[O-],-4.3%,i,i,?,12.3%
SMILES,aSyn yeast inh,Abeta yeast res,FUS suppressor,Mito fusion yeast,TDP-43 yeast inh
Nc1nc(Cl)cc(Nc2ccccc2Cl)n1,-13.3%,i,i,-5.2%,21.6%
COc1cnc(-c2ccccn2)nc1Oc1ccc(F)cc1F,-10.6%,22.4µM*,i,-2.1%,19.0%
COc1ccc2c(c1)c(=O)oc1cc(OCC(=O)N3CCCC(C)C3)ccc12 (configuration not stated),-0.1%,i,i,-27.4%,25.1µM*
CCc1nnc(NC(=O)c2nc(S(=O)(=O)Cc3ccc(C)cc3)ncc2Cl)s1,15.7%,i,i,-30.5%,17.8µM*
CC1Oc2ccccc2C(=O)N(CC(=O)c2ccc3c(c2)OCCO3)C1=O (configuration not stated),24.9%,i,i,1.3%,17.8µM*
CCc1ccc2nc(N(CCN(CC)CC)C(=O)c3cccs3)sc2c1,.,i,i,.,3.3%
COc1ccc(S(=O)(=O)Nc2ccc3ccccc3c2)cc1C,22.4µM*,i,i,?,?
O=S(=O)(c1ccc(F)cc1)c1snnc1-c1ccccc1,-5.8%,i,i,8.4%,14.1µM*
Cc1c(C(=O)Nc2cccnc2)oc2ccc(Br)cc12,-11.3%,i,i,16.5%,8.91µM*
O=C(NCCc1ccccc1)c1ccc(CS(=O)(=O)c2ccc(Cl)cc2)o1,-5.4%,i,i,2.5%,2.7%
Cc1cc2c(NC3CCCCC3)ncnc2s1,-10.9%,i,i,-6.9%,11.2µM*
Cc1cc(C)cc(Cn2c(C)c(C(=O)N(C)Cc3ccc(F)cc3)sc2=O)c1,10.5%,i,i,.,31.6µM*
COc1cccc(-n2ccnc2SCC(=O)Nc2cccc3ccccc23)c1,.,i,?,.,15.8µM*
CC(=O)Nc1ccc(Nc2cc(C)nc3c(-c4ccc(Cl)cc4)cnn23)cc1,-0.3%,i,.,?,3.16µM*
Cc1cc(C(=O)CSc2nnc(-c3ccncc3)n2-c2ccccc2)c(C)n1C,-8.8%,i,31.6µM*,1.2%,-6.2%
O=C(NCc1ccccc1Br)c1ccc2nc(N3CCCCC3)sc2c1,.,i,i,.,26.5%
